We go through eight compounds from PubChem BioAssay (NCI).

Holding throughout (assay): NCI-60 one-dose screen, 48 h (100 = growth as untreated, 0 = no growth, -100 = all killed)
One assay relates to HT29 colon. The conditions noted are these: 10 µM unless noted.
In a further assay the test system is SNB-75 CNS. The conditions noted are these: 10 µM unless noted.
In a further assay the test system is SNB-19 CNS. The conditions noted are these: 10 µM unless noted.
For a further assay, the system named is U251 CNS. The note with it: 10 µM unless noted.
In a further assay the test system is SK-MEL-5 melanoma. The conditions noted are these: 10 µM unless noted.
The next assay concerns UACC-62 melanoma. The conditions noted are these: 10 µM unless noted.
Another assay relates to LOX IMVI melanoma. The note with it: 10 µM unless noted.
The test system of a further assay is SK-MEL-28 melanoma. The note with it: 10 µM.
For the next assay, the system named is SK-MEL-2 melanoma. The note with it: 10 µM unless noted.
In another assay the test system is EKVX NSCLC. The conditions noted are these: 10 µM unless noted.
For a further assay, the system named is SN12C renal. The note with it: 10 µM unless noted.
The next assay has as its system UO-31 renal. The conditions noted are these: 10 µM unless noted.
The next assay concerns TK-10 renal. The note with it: 10 µM unless noted.
For a further assay, the system named is ACHN renal. The conditions noted are these: 10 µM unless noted.
The test system of the next assay is CAKI-1 renal. The note with it: 10 µM unless noted.
A further assay relates to A498 renal. The conditions noted are these: 10 µM unless noted.
In the next assay the test system is CCRF-CEM leukemia. The note with it: 10 µM unless noted.
Another assay concerns MOLT-4 leukemia. The note with it: 10 µM unless noted.
The next assay relates to SR leukemia. The conditions noted are these: 10 µM unless noted.
The subject of the next assay is PC-3 prostate. The note with it: 10 µM unless noted.

Compounds without any hit were thinned out: in the full panel of roughly 83,000, 20% have a hit.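 Single-concentration screen, 48 h exposure, 96-well plates. Endpoint: percent growth. Below 10 = active.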 Unmarked numbers belong to inactive results. Calls of active or inactive are those of the source.

Consider `COc1ccc(C2=NN(/C=C3\SC(=O)NC3=Nc3ccc(F)cc3)C(c3ccc(F)cc3)C2)cc1` (stereo not given), for which the growth with HT29 colon is 98.8%; in the assay on SNB-75 CNS, 96.5%; in the assay with SNB-19 CNS it was 95.1%; in the assay on U251 CNS, 94.1%; with SK-MEL-5 melanoma, 92%; with UACC-62 melanoma, 95.4%. Further, the growth in the assay on LOX IMVI melanoma is 97.6%; in the assay with SK-MEL-28 melanoma, 103%; with SK-MEL-2 melanoma, 102%; in the assay on EKVX NSCLC, 82.2%; with SN12C renal, 98.3%; with UO-31 renal, 73.4%. Moreover, the growth in the assay with TK-10 renal was 87.9%; in the assay with ACHN renal, 93.7%; in the assay with CAKI-1 renal, 89.1%; with A498 renal it was 93.8%; in the assay on CCRF-CEM leukemia it was 102%; in the assay with MOLT-4 leukemia it was 98.4%. For the same compound, the growth with SR leukemia was 106%.

On to `Nc1ccc(C2c3ccccc3Oc3ccccc32)cc1`, for which the growth with HT29 colon is 99.3%; in the assay with SNB-75 CNS, 84.5%; in the assay on SNB-19 CNS, 105%; with U251 CNS, 93.3%; with PC-3 prostate, 90%; with UACC-62 melanoma, 94.8%. For the same compound, the growth in the assay on LOX IMVI melanoma is 90.8%; in the assay on SK-MEL-28 melanoma, 114%; in the assay with SK-MEL-2 melanoma it was 110%; in the assay with EKVX NSCLC it was 86.3%; in the assay on SN12C renal it was 98.5%; in the assay with UO-31 renal it was 81.7%. Moreover, the growth with ACHN renal was 97.6%; in the assay on CAKI-1 renal, 87.2%; with A498 renal it was 124%; in the assay on CCRF-CEM leukemia, 94.8%; in the assay on MOLT-4 leukemia it was 83%; in the assay with SR leukemia it was 97.8%.

`COc1ccc(-c2c(-c3ccc(OC)c(O)c3)cnc3ncnn23)cc1`: the growth in the assay on HT29 colon was 108%; in the assay on SNB-75 CNS, 99.6%; with SNB-19 CNS it was 102%; with U251 CNS, 102%; with PC-3 prostate it was 105%; with UACC-62 melanoma, 99%. Also, the growth in the assay on LOX IMVI melanoma is 99.8%; in the assay on SK-MEL-28 melanoma, 114%; in the assay on SK-MEL-2 melanoma, 107%; in the assay on SN12C renal, 105%; with UO-31 renal, 94.1%; in the assay on TK-10 renal, 98%. The growth in the assay with ACHN renal is 105%; in the assay on CAKI-1 renal it was 95.1%; in the assay with A498 renal it was 91.9%; with CCRF-CEM leukemia, 102%; in the assay with MOLT-4 leukemia, 100%; in the assay with SR leukemia it was 109%.

On to `COc1ccc(CCN2C(=O)/C(=C/c3ccc(C4Oc5ccccc5C5CC(c6cccc(OC)c6)=NN54)cc3)SC2=S)cc1` (stereo not given), for which the growth is 104% in the assay on HT29 colon; 90.5% with SNB-75 CNS; 99.1% in the assay with SNB-19 CNS; 101% with U251 CNS; 99% with SK-MEL-5 melanoma; 102% with UACC-62 melanoma. For the same compound, the growth with LOX IMVI melanoma is 96.4%; in the assay with SK-MEL-28 melanoma it was 101%; in the assay on SK-MEL-2 melanoma, 99.8%; in the assay on EKVX NSCLC it was 94.4%; in the assay on SN12C renal, 101%; with UO-31 renal it was 82%. In addition, the growth in the assay with TK-10 renal is 103%; in the assay on ACHN renal it was 98.3%; in the assay with CAKI-1 renal it was 95.7%; in the assay with A498 renal, 106%; in the assay on CCRF-CEM leukemia, 98.8%; with MOLT-4 leukemia, 104%. The growth in the assay on SR leukemia is 115%.

For `COc1cc(/C=C/C(=O)N2c3ccccc3CC2C)c(OC)c2c1OCO2` (stereo not given), the growth in the assay with HT29 colon is 83.8%; in the assay on SNB-75 CNS, 97.2%; in the assay with SNB-19 CNS, 96.2%; with U251 CNS, 87.6%; in the assay on PC-3 prostate, 68.7%; with UACC-62 melanoma it was 84.5%. The growth was 94.3% with LOX IMVI melanoma; 90.7% in the assay on SK-MEL-28 melanoma; 98.6% in the assay on SK-MEL-2 melanoma; 97.1% in the assay on SN12C renal; 96% with TK-10 renal; 95.7% with ACHN renal. Further, the growth was 101% in the assay with CAKI-1 renal; 69.1% in the assay on A498 renal; 94.6% in the assay on CCRF-CEM leukemia; 84.6% with MOLT-4 leukemia; 102% in the assay with SR leukemia.

For the compound `O=C(Nc1ccc(Cl)cc1F)c1cc(I)ccc1O`, the growth is 103% in the assay with HT29 colon; 16.5% in the assay on SNB-75 CNS; 18.9% in the assay with SNB-19 CNS; 9.91% (active) in the assay with U251 CNS; 44% with PC-3 prostate; -1.26% (active) in the assay on UACC-62 melanoma. Besides, the growth was 19% in the assay on LOX IMVI melanoma; 18.5% in the assay with SK-MEL-28 melanoma; -19.3% (active) in the assay on SK-MEL-2 melanoma; 77% in the assay with EKVX NSCLC; 29.5% with SN12C renal; 34% in the assay on UO-31 renal. Further, the growth is 15.8% in the assay with TK-10 renal; 34.3% in the assay on ACHN renal; 22.8% in the assay on CAKI-1 renal; 29.9% in the assay with CCRF-CEM leukemia; 31.7% in the assay on MOLT-4 leukemia.

On to `Cc1nn(-c2nc3ccccc3[nH]2)c2c1C(c1ccc(OCC(N)=O)cc1)CC(=O)N2` (stereo not given), for which the growth in the assay on HT29 colon is 109%; in the assay on SNB-75 CNS, 92.3%; in the assay on SNB-19 CNS, 103%; with U251 CNS, 110%; in the assay on PC-3 prostate it was 97.4%; in the assay on UACC-62 melanoma, 97.8%. In addition, the growth with LOX IMVI melanoma is 109%; in the assay with SK-MEL-28 melanoma it was 105%; in the assay with SK-MEL-2 melanoma, 107%; in the assay with EKVX NSCLC, 96.9%; with SN12C renal it was 101%; with UO-31 renal it was 81.9%. For the same compound, the growth is 114% in the assay on TK-10 renal; 102% in the assay on ACHN renal; 89.5% with CAKI-1 renal; 79.1% with A498 renal; 22.5% in the assay on CCRF-CEM leukemia; -20.1% (active) in the assay on MOLT-4 leukemia. Moreover, the growth in the assay on SR leukemia is 117%.

For `CCOC(=O)c1cc2c(n1Cc1cc(OC)c(OC)c(OC)c1)-c1oncc1CCC2`, the growth in the assay on HT29 colon was 4.59% (active); with SNB-75 CNS it was 20.2%; in the assay on SNB-19 CNS, 72.1%; in the assay on PC-3 prostate, 37%; with SK-MEL-5 melanoma, 8.95% (active); in the assay with UACC-62 melanoma, 25.5%. Also, the growth was 27% with LOX IMVI melanoma; 41.1% in the assay with SK-MEL-28 melanoma; 54% in the assay on SK-MEL-2 melanoma; 32.1% with SN12C renal; 38.3% in the assay with UO-31 renal; 85.2% in the assay on TK-10 renal. For the same compound, the growth in the assay with ACHN renal is 33.8%; in the assay on CAKI-1 renal, 43.7%; in the assay with A498 renal, -22.9% (active); in the assay with CCRF-CEM leukemia, 5.78% (active); in the assay with MOLT-4 leukemia, 7.85% (active); with SR leukemia it was 2.12% (active).
